{"source": "PubChem BioAssay (NCI)", "note": "This is part of a sample that, as a whole, favours compounds with a hit. Of some 79,000 tested, about 15% had one in any assay. Unmarked numbers belong to inactive results. Calls of active or inactive are those of the source. No stated cut-off is given here; in the data, active means growth inhibition above about 70%; inactive means the rest. Where a SMILES comes first, the peptide text is derived from it. The star is where a group is joined. Cbz = O=C(OCc1ccccc1)*; OBn = c1ccc(CO*)cc1"}
{"assay": "NCI Yeast Anticancer Drug Screen. Data for the cln2 rad14 strain (AID 165);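 further: 0% = growth equal to vehicle treated cultures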", "conditions": "S. cerevisiae cln2 rad14 strain, at 50.0 µM, active compounds read high", "procedure,_shortened": "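cln2 rad14 yeast strain; compound exposure; growth inhibition read vs vehicle controls.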", "units": {"growth inhibition": "%"}}
{"smiles": "CCNc1ncnc2c1cnn2C", "growth inhibition": -36}
{"smiles": "Cc1ccc(C(c2ccc(C)c(C)c2)C(O)C(O)C(O)C(O)CO)cc1C", "note": "(stereo not drawn)", "growth inhibition": 1.6}
{"smiles": "CCCCNS(=O)(=O)c1cc(C(=O)O)cc(C(=O)O)c1", "growth inhibition": -33.9}
{"smiles": "NC(=S)c1cc[n+]([O-])cc1", "growth inhibition": -11.2}
{"smiles": "Cc1cccc(Cl)c1NC1=NCCN1C(=O)CC(=O)c1ccccc1", "growth inhibition": 12.8}
{"smiles": "Clc1cccc(NNc2cccc(Cl)c2)c1", "growth inhibition": -66.2}
{"smiles": "CCCCCCCCCCCCCCCCOc1ccc(C(=O)O)cc1", "growth inhibition": 8.35}
{"smiles": "Cc1cc[n+](-c2nc3c([O-])n(C)c(=O)n(C)c-3n2)cc1", "growth inhibition": -40.2}
{"assay": "NCI Yeast Anticancer Drug Screen. Data for the bub3 strain (AID 167)", "conditions": "S. cerevisiae bub3 mutant strain, at 50.0 µM, active compounds read high", "procedure,_shortened": "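Screening used yeast with an engineered genetic alteration affecting cell cycle control. Compound-exposed cultures were compared with vehicle cultures, and reduced growth was taken as inhibition.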"}
{"smiles": "CC12CCC(/C(=C/N(O)/C=C3\\C(=O)C4(C)CCC3C4(C)C)C1=O)C2(C)C", "growth inhibition": "6.75%"}
{"smiles": "COc1ccc(C(=O)OCc2ccccc2CN2CCOCC2)cc1", "growth inhibition": "-4.9%"}
{"smiles": "Cc1ccccc1C(=O)N(C(C)C)C(C)C", "growth inhibition": "15.2%"}
{"smiles": "CCCCCCCCCCCCCCCCCCCCCC(C)C", "growth inhibition": "-7.55%"}
{"smiles": "CC1(C)CCCCC1=O", "growth inhibition": "26.1%"}
{"smiles": "Cc1cnc(NCCCCNc2ncc(C)c(-c3ccccc3O)n2)nc1-c1ccccc1O", "growth inhibition": "-3.65%"}
{"smiles": "O=C(NC(CO)C(=O)N1CCCC1C(=O)OCc1ccccc1)OCc1ccccc1", "note": "(stereo not drawn) (Cbz-Ser-Pro-OBn; configuration not given here)", "growth inhibition": "4.45%"}
{"smiles": "COC(=O)c1cccc(=O)o1", "growth inhibition": "-1.2%"}
{"smiles": "CSC(=Nc1ccc([N+](=O)[O-])cc1C#N)NC(=O)c1ccccc1", "growth inhibition": "-16.8%"}
{"smiles": "COc1ccc(CCN=C2CCC(C(=O)NCCc3ccc(OC)c(OC)c3)N2)cc1OC", "note": "(stereo not drawn)", "growth inhibition": "-20.5%"}
{"smiles": "Cc1cccc(C)c1NC(=O)CCC(=O)CC(=O)C(C)C", "growth inhibition": "7.25%"}
{"smiles": "CC(=O)Nc1ccc(C2CC(c3ccc([N+](=O)[O-])cc3)=Nc3ccccc3S2)cc1", "note": "(stereo not drawn)", "growth inhibition": "13.9%"}
{"smiles": "Clc1cnnc2nc[nH]c12", "growth inhibition": "-15.8%"}
{"smiles": "CC(C)(C)C1CCC2c3c([nH]c4ncccc34)C3C(=O)N(c4ccccc4)C(=O)C3C2C1", "note": "(stereo not drawn)", "growth inhibition": "-32.6%"}
{"smiles": "COc1cccc(N2C(=O)[C@H]3[C@H]4CC(C(C)(C)C)CC[C@H]4c4c([nH]c5ccccc45)[C@H]3C2=O)c1", "note": "(stereo partly drawn)", "growth inhibition": "-9.4%"}
{"smiles": "CC1(c2nc3ccccc3[nH]2)CCC(C(=O)O)C(C)(C)O1", "note": "(stereo not drawn)", "growth inhibition": "-19.6%"}
{"smiles": "Cc1nc(C(N)=O)c(=O)[nH]c1C", "growth inhibition": "2.65%"}
{"smiles": "N#CC(C#N)=CNC(=S)Nc1ccc(Cl)c(Cl)c1", "growth inhibition": "36%"}
{"smiles": "NC(CC(=O)O)C(=O)OCc1cccc(N=Nc2ccccc2)c1", "note": "(stereo not drawn)", "growth inhibition": "-2.4%"}
{"smiles": "Cc1ccc(/C=N/n2c(Cc3ccccc3)n[nH]c2=O)cc1", "growth inhibition": "4.25%"}
{"smiles": "CC(C)=CCC/C(C)=C/CC/C(C)=C/C1CCC(=O)C1(C)C", "note": "(stereo not drawn)", "growth inhibition": "-33.3%"}
{"smiles": "O=C(CSc1cc(Cl)c(Cl)cc1Cl)Nc1cccc(Cl)c1", "growth inhibition": "-2.85%"}
{"smiles": "COc1ccc(C2Cc3cc(OC)c(OC)cc3C(c3ccccc3)N2)cc1OC", "note": "(stereo not drawn)", "growth inhibition": "-1.25%"}
{"smiles": "COc1ccc(Cc2cn(C)cc(Cc3ccc(OC)cc3)c2=O)cc1", "growth inhibition": "-1.2%"}
{"smiles": "O=C1CCCC(c2ccccc2)O1", "note": "(stereo not drawn)", "growth inhibition": "-27.4%"}
{"smiles": "C[N+](C)(C)c1cc(Br)c(O)c(Br)c1", "growth inhibition": "41.2%"}
{"smiles": "CCOC1(C)OC2OC(COC(C)=O)C(OC(C)=O)C(OC(N)=O)C2O1", "note": "(stereo not drawn)", "growth inhibition": "-1.15%"}
{"smiles": "CC(=O)Nc1c(Cl)cc(N)cc1Cl", "growth inhibition": "-16.4%"}
{"smiles": "CCN(CC)c1ccc(C=O)cc1", "growth inhibition": "13.2%"}
{"smiles": "C=CNC(=S)n1nc(-c2ccccc2NC(=O)C(F)(F)F)c(=O)n(C(=S)NC=C)c1=S", "growth inhibition": "-9.1%"}
{"smiles": "COc1cc(/C=C2\\SC(=S)N(/C=C(/C#N)C(=O)c3ccc4ccccc4c3)C2=O)cc(OC)c1OC", "growth inhibition": "27.2%"}
{"smiles": "C#CCN(CC#C)C(=O)CCCCCCCCC=C", "growth inhibition": "97.5% (active)"}
{"smiles": "CCNc1ncnc2c1cnn2C", "growth inhibition": "-2.8%"}
{"smiles": "Cc1ccc(C(c2ccc(C)c(C)c2)C(O)C(O)C(O)C(O)CO)cc1C", "note": "(stereo not drawn)", "growth inhibition": "-6.05%"}
{"smiles": "CCCCNS(=O)(=O)c1cc(C(=O)O)cc(C(=O)O)c1", "growth inhibition": "2.75%"}
{"smiles": "NC(=S)c1cc[n+]([O-])cc1", "growth inhibition": "-7.2%"}
{"smiles": "Cc1cccc(Cl)c1NC1=NCCN1C(=O)CC(=O)c1ccccc1", "growth inhibition": "2.05%"}
{"smiles": "Clc1cccc(NNc2cccc(Cl)c2)c1", "growth inhibition": "7.25%"}
{"smiles": "CCCCCCCCCCCCCCCCOc1ccc(C(=O)O)cc1", "growth inhibition": "3%"}
{"smiles": "Cc1cc[n+](-c2nc3c([O-])n(C)c(=O)n(C)c-3n2)cc1", "growth inhibition": "8.95%"}
